{"source": "PubChem BioAssay AID1508600", "about": "(Functional Genomics Laboratory (NCATS/FGL), 2020)", "note": "In all, about 53,000 sequences went through this assay and about 3,700 (7%) were called active.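 How the source made its calls: active means gene knockdowns whose robust z-score for IL-1 alpha signal is at least 2 or at most -2, so actives lie on both sides; inactive means the rest.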 The full list was thinned out, with actives kept by preference."}
{"test": "Components of the Cytosolic LPS Sensing Pathway: Gene Identification via Genome-wide siRNA Screen;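 further: robust z of the log signal after scaling to non-targeting control siRNA wells of the plate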", "settings": "RAW264.7 macrophages, IL-1a HTRF, actives lie on both sides, screened at 100 nM (by protocol), cells primed 5 h with Pam3CSK4 first", "how_it_was_run": "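Mouse macrophage line RAW264.7 is transfected with siRNA (100 nM final), grown 48h, primed with TLR ligand Pam3CSK4 5 h and given intracellular LipidA 24 h. IL-1a in supernatant is read by HTRF and viability by luminescence.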"}
{"sequence": "GGUGGAUAAAGCUUAAAUATT against V1rg10", "z-score": "-0.258 (inactive)"}
{"sequence": "GCCAAUGCUUCCAUUACCATT against Abca17", "z-score": "0.141 (inactive)"}
{"sequence": "GCAUAACCAAGUGUGAUGCTT against Actrt2", "z-score": "-0.439 (inactive)"}
{"sequence": "GGGAAGUAGCCAUCACACCTT against Ttbk1", "z-score": "0.768 (inactive)"}
{"sequence": "GACUAAACAGAUCUUCUCUTT against Klra15", "z-score": "-0.651 (inactive)"}
{"sequence": "GCCGAUCCAUUUUUGGCUCTT against Mlxip", "z-score": "0.86 (inactive)"}
{"sequence": "CGAGGUCAAUAUCAUUCCATT against Serpinb11", "z-score": "0.727 (inactive)"}
{"sequence": "GGCUAAAUGCCGAUGUACUTT against Gapvd1", "z-score": "2.08 (active)"}
{"sequence": "GCGACUUUAGCUAAACAUGTT against Kcns2", "z-score": "1.79 (inactive)"}
{"sequence": "GGAAAUCAACAGCUCACAUTT against B3gnt9", "z-score": "-0.327 (inactive)"}
{"sequence": "GGUCAUUCAGCUGGAAGAUTT against Zfp143", "z-score": "-1.07 (inactive)"}
{"sequence": "GGGAAAAAUAUCAGUUAUGTT against Khdrbs1", "z-score": "0.465 (inactive)"}
{"sequence": "GGACUGUUUUAGAUUACUUTT against Klra4", "z-score": "0.968 (inactive)"}
{"sequence": "GGUUAUGAUGGGACUUCUCTT against Tmem37", "z-score": "-1.34 (inactive)"}
{"sequence": "GCUCACUUGAUUCUGGUAATT against Ifnz", "z-score": "0.416 (inactive)"}
{"sequence": "GCACAUCACAAGAAUUACUTT against Lhfpl1", "z-score": "-0.0486 (inactive)"}
{"sequence": "GGAAUUUAUUCACCCAGACTT against Sirt2", "z-score": "-1.51 (inactive)"}
{"sequence": "GCAACACGGCGGAAUAAAGTT against Washc1", "z-score": "-0.336 (inactive)"}
{"sequence": "GGUAAAGUGAACUGUACCUTT against Vstm5", "z-score": "0.843 (inactive)"}
{"sequence": "GGAACAAUUUGAUCCAGCATT against Mbnl2", "z-score": "-1.67 (inactive)"}
{"sequence": "GGAGAUGAUGCCGUCAUUCTT against Chaf1b", "z-score": "1.97 (inactive)"}
{"sequence": "GCCUCUUCGAACUCACUAUTT against St6galnac3", "z-score": "-0.807 (inactive)"}
{"sequence": "GGUGAUGCUGGAAUCUUCCTT against Svop", "z-score": "0.216 (inactive)"}
{"sequence": "GGUUCAGCUGACGUAAAAATT against BC048562", "z-score": "-2.1 (active)"}
{"sequence": "GGGAAAAGAAAGUACCUACTT against Zcchc10", "z-score": "2.26 (active)"}
{"sequence": "GGAAAAGUAUCCAUGUCACTT against Impa1", "z-score": "-1.75 (inactive)"}
{"sequence": "GGACUUAACUAGUUGACAATT against Pclaf", "z-score": "-1.06 (inactive)"}
{"sequence": "GGAUGAUGAGAGAAACAAATT against Jak1", "z-score": "3.78 (active)"}
{"sequence": "GGCUGUGAAAAAACUAGAATT against Serpina1e", "z-score": "-0.359 (inactive)"}
{"sequence": "GGUCUUCCUUGAACAUCAGTT against Fev", "z-score": "-2.05 (active)"}
{"sequence": "GGAAUUUGGUGCAGUGUCCTT against Utp15", "z-score": "-1.39 (inactive)"}
{"sequence": "GGAGUGGAAGAAGAAGUAUTT against Agap3", "z-score": "0.177 (inactive)"}
{"sequence": "GGUUUUGGUUUUGUGGAAUTT against Srsf5", "z-score": "1.45 (inactive)"}
{"sequence": "CCUAGUAAUGUCCAUUGUGTT against Endod1", "z-score": "0.0364 (inactive)"}
{"sequence": "GGACUGAUUGAUAAAGUCATT against Srp54a", "z-score": "-0.458 (inactive)"}
{"sequence": "GGAUUCUUGGAGCUCAUUATT against Stag3", "z-score": "-2.46 (active)"}
{"sequence": "GCGGUUUCGAACAAUCACGTT against Rab8a", "z-score": "-2.4 (active)"}
{"sequence": "GCCUGAGUUAUGUUUAAAGTT against Pgam5", "z-score": "0.00362 (inactive)"}
{"sequence": "GGUCUCCACUGAGGACUGUTT against Ndufa2", "z-score": "0.284 (inactive)"}
{"sequence": "UUUACUCUCAUGGUAACCUTT against Olfr798", "z-score": "-0.386 (inactive)"}
{"sequence": "GGUAGCUAUUAAAGAAUCCTT against AW209491", "z-score": "1.12 (inactive)"}
{"sequence": "AGAGAGAUAUUGUUCAUCATT against Psg22", "z-score": "0.11 (inactive)"}
{"sequence": "GGAACAUUUUGGAAAUGACTT against Fbxo25", "z-score": "-0.625 (inactive)"}
{"sequence": "GGACUUGAACUGAAAAGUUTT against D830013H23Rik", "z-score": "1.01 (inactive)"}
{"sequence": "GGAUACCAUUGUGGUCGCATT against Hck", "z-score": "-0.406 (inactive)"}
{"sequence": "GGGUUGCUUCAACUUUUAGTT against Mpp1", "z-score": "-0.346 (inactive)"}
{"sequence": "GCAUUGUGCUCAAAUCUGCTT against C1qtnf7", "z-score": "-0.168 (inactive)"}
{"sequence": "UCCACUUCACUAAUCCUGUTT against Vmn2r43", "z-score": "-2.52 (active)"}
{"sequence": "GGAGAAUUACGGUGCCAACTT against Ncoa3", "z-score": "-0.354 (inactive)"}
{"sequence": "GGAACAAGUAAAAUUCGUCTT against Tssk2", "z-score": "1.71 (inactive)"}
{"sequence": "GGUAUUCUUUGAAGAAAACTT against Tbc1d14", "z-score": "1.17 (inactive)"}
{"sequence": "GCAGUAUGUAAACCCUUACTT against Olfr1463", "z-score": "0.558 (inactive)"}
{"sequence": "GGUGUGUUCAGGAGUUGAUTT against Col12a1", "z-score": "0.505 (inactive)"}
{"sequence": "GCAGAGCUAGCUGAAUUGCTT against Urb2", "z-score": "-0.156 (inactive)"}
{"sequence": "UACUCGUGGUGUUUGCAAGTT against Olfr1154", "z-score": "0.873 (inactive)"}
{"sequence": "CCAGAAACCAAUCUUUCUUTT against Serpinb1a", "z-score": "-0.0285 (inactive)"}
{"sequence": "CCUUCUGUAUAGGUUCUGGTT against Slc41a3", "z-score": "0.716 (inactive)"}
{"sequence": "GCCCUGGCAUGCUAACAAATT against Prpf3", "z-score": "-0.749 (inactive)"}
{"sequence": "GGAACAACUUGAUACCUCUTT against Trim44", "z-score": "-0.89 (inactive)"}
{"sequence": "GGAUUGUUAGCAAAGAAAGTT against Aco1", "z-score": "-0.0776 (inactive)"}
{"sequence": "CCAUGUCAAUAUAGCUGUCTT against Igfbpl1", "z-score": "2.25 (active)"}
{"sequence": "GGCCUUCACCAAAAGCAUCTT against Ncf2", "z-score": "-0.661 (inactive)"}
{"sequence": "CGACAGAGGAAGGUAUUGGTT against Gcsh", "z-score": "-2.95 (active)"}
{"sequence": "AAUGCAAACAAUGCAAAUGTT against Mt2", "z-score": "-0.174 (inactive)"}
{"sequence": "GGCUGGUUGGAAGGAAAAUTT against Ints6l", "z-score": "2.1 (active)"}
{"sequence": "GGAAAAAACGCACCAGCAUTT against Pou2f1", "z-score": "0.0271 (inactive)"}
{"sequence": "GGACAUGAAAGAAACGGUGTT against Bbc3", "z-score": "-0.282 (inactive)"}
{"sequence": "CCAAUAAAAUUGGUGUUCCTT against H13", "z-score": "0.18 (inactive)"}
{"sequence": "GCAUCAUUGUCAAUCAUAUTT against Olfr578", "z-score": "-2.25 (active)"}
{"sequence": "GGUUUGUGGUGGUAUUUAATT against Man2a2", "z-score": "2.47 (active)"}
{"sequence": "CCACCAUUCGGCUCUUUUGTT against Nupl2", "z-score": "-0.822 (inactive)"}
{"sequence": "GGACAAGAUGAACUUUUCCTT against Pomp", "z-score": "-2.85 (active)"}
{"sequence": "GGAUUUUUAGUGUUUGACATT against Rab39", "z-score": "-1.52 (inactive)"}
{"sequence": "CGCGGAGGUCUCUCUUAUUTT against Prss39", "z-score": "2.22 (active)"}
{"sequence": "CCUCAUGCAGUUAAAUAUGTT against Kera", "z-score": "-1.56 (inactive)"}
{"sequence": "CCACAUGUCACAUCUUUUCTT against Mrpl47", "z-score": "0.16 (inactive)"}
{"sequence": "GGGAUAGCUGUCUUUCAUUTT against Extl3", "z-score": "-1.02 (inactive)"}
{"sequence": "GCAUUAACUGUCUUGAUCCTT against Olfr356", "z-score": "1.41 (inactive)"}
{"sequence": "GGUGUUACAGAUGUACCGATT against Nfkbid", "z-score": "0.0859 (inactive)"}
{"sequence": "GGUAAGCAUGGAAAGGCUGTT against Prdm15", "z-score": "-0.0134 (inactive)"}
{"sequence": "CCUAUAUCAUCAUGGUUUGTT against Tmx1", "z-score": "2.4 (active)"}
{"sequence": "GGACACUUACGUCAUCGAGTT against Rtca", "z-score": "-0.814 (inactive)"}
{"sequence": "GGCAUCAAGUUCUAUCUGUTT against Slc6a11", "z-score": "-0.704 (inactive)"}
{"sequence": "GGAUUUUGUGAAUAAAUGCTT against Map2k1", "z-score": "1.31 (inactive)"}
{"sequence": "GGGUAACAGUGGUGAACCUTT against Col1a1", "z-score": "2.08 (active)"}
{"sequence": "CCAGCAUGCAUGAACGAGUTT against Carnmt1", "z-score": "0.508 (inactive)"}
{"sequence": "GGAAACAUCCAAGAAAAAUTT against Ap1s2", "z-score": "-0.489 (inactive)"}
{"sequence": "GGCUGUCUUACAAUGUAAUTT against Gabrb2", "z-score": "-0.638 (inactive)"}
{"sequence": "GGACUUGGGUCAUUGUGAGTT against Grpel1", "z-score": "-0.93 (inactive)"}
{"sequence": "GGCGUGAAGAAGUUUGAUGTT against Pklr", "z-score": "-0.431 (inactive)"}
{"sequence": "GGUAGUGAAUGAACUCUUUTT against Bcl2l1", "z-score": "-1.41 (inactive)"}
{"sequence": "GCCUAAGGGAGACUCUUUGTT against Ano7", "z-score": "-2.02 (active)"}
{"sequence": "GGUGGAACCCAAUGACACCTT against Cers5", "z-score": "1.21 (inactive)"}
{"sequence": "GCACUCCACUCUUCCAUCATT against Cxcl16", "z-score": "0.35 (inactive)"}
{"sequence": "GGAGUUAAAACCAUCGUGATT against D16Ertd472e", "z-score": "0.725 (inactive)"}
{"sequence": "GGUCCAGAGGAUGAACAGATT against Crcp", "z-score": "0.551 (inactive)"}
{"sequence": "CCGGGAAAGAACUCCUAAGTT against Wnt8b", "z-score": "0.0331 (inactive)"}
{"sequence": "GGCCAUUUAUCCAUGGUUGTT against Zdhhc17", "z-score": "0.954 (inactive)"}
{"sequence": "GGAAGAUCCAUUUAAUGUATT against Eps15", "z-score": "1.14 (inactive)"}
{"sequence": "GGAACUUCAUUGAACUAUGTT against Trmt2b", "z-score": "-0.363 (inactive)"}
{"sequence": "GCUAAUAACUUUUCAGUGATT against Olfr381", "z-score": "0.549 (inactive)"}
{"sequence": "GCUCGUGUCAGAACCGAUGTT against Rwdd3", "z-score": "2.39 (active)"}
{"sequence": "GCUUACCUUUGGAUUCAAATT against Cd68", "z-score": "-0.446 (inactive)"}
{"sequence": "GGACAAAACUAAACAGCAATT against Smarcal1", "z-score": "-0.662 (inactive)"}
{"sequence": "CGUACCAUGUAAAUUCUAUTT against Impa1", "z-score": "0.843 (inactive)"}
{"sequence": "CGUAAGAUCAACGAGAGAUTT against Ncaph2", "z-score": "-0.756 (inactive)"}
{"sequence": "GGAUCUGUACAAGACUUAUTT against Olfr800", "z-score": "-0.011 (inactive)"}
